Pf Dd2 growth – blocks in vitro growth of P. falciparum Dd2 | hit rate 4.3% among 120,000 | P. falciparum Dd2 growth, SYBR Green, 72 h | Potency, µM (highest dose often 28.9 µM), most hits filed as inhibitors | AID 1347417; active = well fitted inhibition curve with a large enough effect; note: nearly all actives have a fitted effect of over 65% in size
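Infected erythrocytes (Dd2, 0.3% parasitemia, 2.5% hematocrit final) are added to compound in RPMI-1640/Albumax II medium, grown 72 h at 37C in low oxygen, then lysed with saponin/Triton-X containing SYBR Green and read by fluorescence.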
Of the large screens only hits and unclear results are named; the others gave an inactive call. This excerpt belongs to a sample that is enriched for hits.

O=C(C1CCCC1)N1CC2(CCN(Cc3cccnc3)C2)Cc2ccccc21 (centres undefined)	Pf Dd2 growth 6.31µM
CCOC(=O)c1cc(-c2ccccc2)n(CCC(=O)NCCc2ccc(OC)c(OC)c2)c1C	none
O=S(=O)(c1ccccc1)N(C1CC1)C1CCN(c2ncncn2)CC1	none
O=C(CCS(=O)(=O)c1ccccc1)N(Cc1cccnc1)c1nc2ccc(F)cc2s1	none
CCc1noc(-c2ccn3c(CNC(=O)Cc4ccc(C)cc4)nnc3c2)n1	none
O=C(NCCc1ccccc1)c1ccc2c(c1)OCCN(c1ccccc1)C2	Pf Dd2 growth 10µM
Cc1ccsc1C(=O)N1CCC2(CC1)CC(N(C(=O)c1ccccc1)C1CC1)CCO2 (centres undefined)	none
COc1cccc(Nc2cnc3ccc(N4CCOCC4)nn23)c1	none
O=C(O)c1cc2c(s1)CCN(C(=O)c1ccc(F)cc1)C2	none
O=C1NCc2ccccc2CC12CCCCN2CC1CCOCC1 (centres undefined)	none
O=C(Nc1ccc(Cl)cc1)c1ccc(-n2cnnc2)cc1	none
Cn1cc(-c2cc3n(n2)CCC(=O)N3CCCC(=O)Nc2ccc(Cl)cc2)c2ccccc21	none
NC1CCCCN(C(=O)CCn2cc(Cl)cn2)C1 (centres undefined)	none
CCOC(=O)N1CCc2c(sc3c2c(=O)n(-c2ccc(CC)cc2)c(=O)n3CC(=O)c2ccc(F)cc2)C1	Pf Dd2 growth 7.94µM
COc1ccc(-c2cc(N3CCCC(NC(=O)c4cccc(Br)c4)C3)n[nH]2)cc1 (centres undefined)	Pf Dd2 growth 10µM
O=C(NC1CCN(C(=O)N2CC3CC(C2)[C@H]2CCCC(=O)N2C3)CC1)C1CCOCC1 (some centres undefined)	none
Cc1ccc(C(=O)N2C[C@@H](Oc3cccnc3)C[C@H]2C(=O)N2CCOCC2)cn1	none
COC1CCC12CCN(C(=O)c1ccc3[nH]ccc3c1)CC2 (centres undefined)	none
c1cc2nnc(C3CC3)n2nc1N1CCCC1	none
O=C1CC(c2ccccc2)N(S(=O)(=O)c2cccs2)CCCCCN1 (centres undefined)	none
O=C(O)CCC(=O)N1C[C@@H]2C[C@H]1C(=O)N(Cc1ccc(OC(F)(F)F)cc1)c1ccccc1O2	none
CC(=O)c1ccc(NC(=O)c2cnn(-c3cccc(F)c3)c2-n2cccc2)cc1	none
c1ccc(-c2nc3ncccc3[nH]2)nc1	none
Cc1ccc(-n2c(C3CCN(C(=O)CCC4CCCC4)CC3)n[nH]c2=O)cc1	none
Cc1ccc(C(=O)Nc2ccc3c(N4CCCCC4)ncnc3c2)cc1F	Pf Dd2 growth 6.3µM
CCCN1CCCC2(Cc3ccccc3CN(C(=O)CCCC(=O)O)C2)C1 (centres undefined)	none
Cc1noc(C)c1-c1cc2c(cc(C)n2C)c(Nc2ccncn2)n1	none
COc1ccc(CNC(=O)COCc2cc(-c3ccc4c(c3)OCO4)on2)cc1	none
COc1ccc(Cl)cc1C(=O)N1CCC2(CC1)NC(=O)N(c1cccc(F)c1)N2	Pf Dd2 growth 10µM
O=C(c1ccccc1)N1CCC(N2CCOC2=O)CC1	none
CCn1nc(C(C)C)cc1C(=O)N1CCN(C)C2(CCC(=O)N(C)CC2)C1 (centres undefined)	none
Cc1ccc(CN2CCCN(S(C)(=O)=O)C(c3ccccc3)CC(=O)NCC2)s1 (centres undefined)	none
Fc1ccc(CN2CCNc3cnc(-c4ccccc4)cc3C2)cc1F	none
CC(=O)N1CCC(N2C[C@@H](CO)[C@H](NC(=O)c3ccccc3)C2)CC1	none
CCOC(=O)c1c(C)oc2ncnc(Nc3ccc(OCC)cc3)c12	none
N#Cc1ccc(C(=O)N2CCCCCNC(=O)[C@@H]3CCCC[C@@H]32)cc1	none
O=C(C1CCCCC1)N1CC[C@H]2COC(=O)N2c2cc(F)ccc2C1	none
COc1cc(NC(=O)Nc2nnc(N3CCCCC3)s2)cc(OC)c1	none
CCc1ccc2oc(-c3cccc(NC(=O)c4ccc(-c5cccc([N+](=O)[O-])c5)o4)c3)nc2c1	Pf Dd2 growth 2µM
COc1ccccc1C(=O)NC[C@@H]1C=C(C)[C@H](CC(=O)N2CCCC2)C[C@H]1C(C)C	Pf Dd2 growth 13µM
Cc1n[nH]c(C)c1C(N)C(=O)N(C)Cc1ccnc2ccccc12 (centres undefined)	none
Cc1nnc2n1CCC(N(C)C(=O)CCc1nc3ccccc3s1)CC2 (centres undefined)	none
CN(C)CCNC(=O)Cc1c[nH]c2ncc(-c3ccccc3)cc12	none
COc1ccc(CCNC(=O)CC(c2cccc3c2OCO3)c2c[nH]c3ccccc23)cc1OC (centres undefined)	none
Cc1ccc(C(=O)NC(C(=O)NC2CC2)C2CCN(C(=O)c3ccccc3F)CC2)cc1 (centres undefined)	none
COCCNC(=O)c1coc(CN2CCN(C/C=C/c3ccccc3)CC2)n1	none
O=C(c1cccc(Cl)c1)N1CCn2c(nn(-c3ccc(C(F)(F)F)cc3)c2=O)C1	none
CCOC(=O)c1ccc(NC(=O)c2csc3c2CCCC3)cc1	none
CCc1ccc(S(=O)(=O)N2CCN(C3CCN(Cc4cccnc4)C3=O)CC2)cc1 (centres undefined)	none
CCOc1ccc2nc(N(Cc3cccnc3)C(C)=O)sc2c1	none
Cc1ccc(OCC(=O)NCCC2CCN(C(=O)Nc3ccc(F)cc3)CC2)cc1	Pf Dd2 growth 12.6µM
COc1cc(NC(=O)CSc2nc3ccccc3nc2Cc2ccccc2OC)cc(OC)c1	none
O=C(COc1ccccc1)N1CCC(O)(c2csc(CN3CCOCC3)n2)CC1	none
